From PubChem BioAssay AID493100 (Broad Institute, 2011)
Measured potencies and affinities stand elsewhere. Inconclusive results are not listed.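 The calls were made as follows: active = decreasing signal in every run, fitted half-effect dose at most ten times the top valid dose; inconclusive = runs disagree, weak flat effect, or poor curve fit; inactive = every run inactive, signal rises included.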

test: blockers of SFLLRN-triggered platelet ATP secretion – cell-based, human platelets, luminescence, dry powder, dose response (AID 493100); conditions: SFLLRN-induced ATP dense granule secretion; series mostly up to 35 µM; activity change, negative = inhibition: at the top concentration

Activity change, negative = inhibition, inactive:
CCCC(=O)Nc1cccc(NC(=O)c2ccc(OC)cc2)c1 -16.3%
CC(=O)Nc1ccc(/C=N/NC(=O)CC2CCCCC2)cc1 -15.4%
CCCC(=O)Nc1cccc(NC(=O)c2ccc(Cl)cc2)c1 1.1%
CCCCC(=O)Nc1cccc(NC(=O)c2ccccc2Br)c1 -0.702%
CC(=O)c1ccc(NC(=O)C(F)(F)F)cc1 4.41%
CC(=O)Nc1cccc(NC(=O)c2ccccc2Cl)c1 -10.5%
CCCC(=O)Nc1cccc(NC(=O)c2ccccc2OC)c1 -17.9%
NNC(=O)C1CCCC1 4.1%
O=C(Nc1cccc(NC(=O)c2ccccc2Br)c1)c1ccccc1 -19.6%
CCCC(=O)Nc1cccc(NC(=O)c2cccc(-c3ccccc3)c2)c1 -4.16%
C/C(=N\NC(=O)C1CCCC1)c1ccc(Cl)cc1 -1.57%
CCCC(=O)Nc1cccc(NC(=O)c2ccco2)c1 -14.2%
O=C(Nc1cccc(NC(=O)c2ccccc2Cl)c1)c1ccco1 -5.54%
CCCC(=O)Nc1cccc(NC(=O)c2cccc([N+](=O)[O-])c2)c1 -9.94%
CCCC(=O)Nc1cccc(NC(=O)c2cccc(Oc3ccccc3)c2)c1 -0.033%
CCCC(=O)Nc1cccc(NC(=O)c2cnc3ccccc3c2)c1 -1.45%
CCCC(=O)Nc1cccc(NC(=O)c2ccc(F)cc2)c1 -5.49%
C/C(=N\NC(=O)c1ccccc1)c1ccc(NC(=O)C(F)(F)F)cc1 2.81%
CC(=O)N/N=C(\C)c1ccc(NC(=O)C2CC2)cc1 -2.3%
CCCC(=O)Nc1cccc(NC(=O)c2cccnc2)c1 -1.9%
CCCC(=O)Nc1cccc(NC(=O)c2ccc(S(C)(=O)=O)cc2)c1 0.039%
